# Source: the OligoGym collection
# Molecular target: PPIL1
# Experiment: pooled miR-30 sensor sort-seq; sequence = guide strand
# Conditions: shRNA
# Also: reference of the scale not given here.
row,Sequence,sensor-assay potency score (higher = more potent)
1,TTAGCATTACATGTCATTCTAT,-0.539
2,TAGATGCACCACCTCGACCTGT,-1.02
3,TATGTCATCTAGAAGCTGGTTC,0.329
4,TTCTATGTCATCTAGAAGCTGG,0.291
5,TTGGATCATGAAGTCTTTGATA,-1.36
6,TTCACGTCGTCCACAGGGCGGT,-0.967
7,TAGATAGATGCACCACCTCGAC,-1.34
8,TTCTGTGGAATTTTGTGCCATT,-0.861
9,TTACATGTCATTCTATGTCATC,-1.08
10,TGTAGTAACCTCGACGAGCCAA,-0.207
11,TAAAATGTACTTCCATCTCTAA,-0.493
12,TAGCATTACATGTCATTCTATG,-0.73

# Molecular target: PPM1D
# Experiment: as above
# Conditions: shRNA
row,Sequence,sensor-assay potency score (higher = more potent)
1,TTTTTTCTCCTCTTGGTCCTGG,0.387
2,TATACTTGTGCTTCTGAGGGTC,0.801
3,TATAATATACTTGTGCTTCTGA,0.584
4,TTGAGTAACGTCCTCCATGTAC,-0.62
5,TAACAGAGTTCTTTCGCTGTGA,0.0976
6,TTCGATTCGTTCTCTTTCCTTG,0.00604
7,TTTAACAGAGTTCTTTCGCTGT,0.0988
8,TTTCTTTAAACATTTAGCCCTA,-0.501
9,TTGGACTCTTCTAATGTCCTTT,-0.026
10,TTTTACAGCAACTTATACCCTA,0.379
11,TTGAGGGTATGACTACACCTTG,-1.21
12,TTTACAGCAACTTATACCCTAA,-0.288
